In PubChem BioAssay one finds z-score data, which are given here for 15 molecules.

The source made the active and inactive calls.

The nature of assay [1]: A549 cell viability effects, profiling panel, calcein-AM fluorescence, 48 h, basal (AID 1162). To be noted: higher = more signal.
A short description of assay [2]: adipocyte viability effects, profiling panel, cell-based, 3T3-L1 adipocytes, calcein-AM fluorescence, 48 h, basal (AID 1163). To be noted: 3T3-L1 adipocytes viability, higher = more signal.
Assay [3] can be described thus: HepG2 cell viability effects, profiling panel, calcein-AM fluorescence, 48 h, basal (AID 1164). To be noted: higher = more signal.
Assay [4] can be described thus: MM1S cell viability effects, profiling panel, calcein-AM fluorescence, 48 h, basal (AID 1165).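 Note: viability of MM1S multiple myeloma cells under basal unstimulated conditions.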 To be noted: higher = more signal.
Assay [5] in a line: basal RPMI8226 viability, no added stimulus, profiling panel, cell-based, calcein-AM fluorescence, 48 h, PK04 Diversity Set (AID 1166).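 Note: cells grown under basal conditions without added stimulus.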 To be noted: RPMI8226 myeloma viability, higher = more signal.
A short description of assay [6]: basal HepG2 mitochondrial membrane potential changes, profiling panel, cell-based, JC-1 fluorescence, 24 h, 100 nL compound (AID 1167). To be noted: higher = more signal.
A short description of assay [7]: basal 3T3-L1 adipocyte mitochondrial potential changes, profiling panel, cell-based, JC-1 fluorescence, 3T3-L1 adipocytes, 24 h, 100 nL compound (AID 1168). To be noted: JC-1 mitochondrial fluorescence, higher = more signal, called active from +8 up or from −8 down.
Assay [8] can be described thus: basal RPMI8226 mitochondrial membrane potential changes, profiling panel, cell-based, JC-1 fluorescence, 24 h, 100 nL compound (AID 1169). To be noted: RPMI8226 myeloma, JC-1 mitochondrial potential fluorescence, higher = more signal.
Assay [9] is described as follows: basal MM1S mitochondrial membrane potential changes, profiling panel, cell-based, JC-1 fluorescence, 24 h, 100 nL compound (AID 1170). To be noted: higher = more signal.
Assay [10] is described as follows: A549 lung cancer cell viability effects, profiling panel, resazurin fluorescence, 24 h, PK04 Diversity Set (AID 1171). To be noted: higher = more signal, called active from +8 up or from −8 down. For orientation: Resazurin is reduced to fluorescent resorufin, in cell work by metabolically active cells.
Note: test concentration not given here.

Regarding `COc1ccc([Si](C)(C)[C@H]2[C@H](CC(=O)N3CCC[C@H]3CO)O[C@@]3(C(=O)N(Cc4ccc(N5CCCCC5=O)cc4)c4ccccc43)[C@@H]2C)cc1`, the z-score is -0.288 in [1]; 0.954 in assay [2]; -0.531 in [3]; -1.74 in assay [4]; -3.5 in [5]; 3.5 in [6]. Further, the z-score in assay [7] was -0.774 (inactive); in assay [8] it was -1.02; in assay [9], -0.184; in [10], -0.421 (inactive).

As for `CN(C)CCCC[C@@H]1NC(=O)[C@@H]2C[C@H](C(=O)NCCCCCN)[C@H](c3cccc(OCCO)c3)N2C1=O`, the z-score in assay [1] is 2.2; in assay [2], 0.494; in assay [3], 1.44; in assay [4], -0.0351; in assay [5] it was 0.891; in assay [6], 1.63. The z-score in assay [7] is -1.03 (inactive); in assay [8], -0.891; in [9], 0.697; in assay [10] it was 1.08 (inactive).

`CO[C@H]1O[C@H](CO)[C@@H](OC(=O)Nc2ccccc2)[C@H](OC(=O)Nc2ccccc2)[C@H]1OC(=O)Nc1ccccc1`: the z-score is -1.27 in [1]; 0.416 in assay [2]; -1.92 in assay [3]; -0.77 in assay [4]; -3.14 in assay [5]; 0.292 in [6]. The z-score was 0.0293 (inactive) in assay [7], -0.77 in assay [8], -1.06 in assay [9] and -3.04 (inactive) in assay [10].

In the case of `CC(C)N1C(=O)c2ccccc2[C@](C)(C(=O)NCC(F)(F)F)[C@@H]1c1ccc(CO)cc1`, the z-score is 0.508 in [1]; 1.33 in [2]; 1.01 in assay [3]; 0.0226 in assay [4]; 0.177 in assay [5]; 0.686 in assay [6]. In addition, the z-score in [7] is -0.0819 (inactive); in [8], 0.261; in assay [9], 1.38; in [10] it was 0.87 (inactive).

For `CC(C)=CCCC(C)=CC(O)C1C=CC2C(=O)NC(=O)C2N1Nc1ccc(Cl)cc1Cl` (stereo not given), the z-score in assay [1] was -0.483; in assay [2], -0.0042; in assay [3], -1.62; in assay [4], -3.76; in [5], -4.11; in assay [6], -3.49. In addition, the z-score was -0.947 (inactive) in assay [7], -0.238 in assay [8], -0.506 in assay [9] and -0.577 (inactive) in assay [10].

In the case of `COc1ccc(C(O)C2C=CC3C(=O)N(C)C(=O)C3N2N(c2ccccc2)c2ccccc2)cc1` (stereo not given), the z-score is -0.738 in assay [1]; -0.863 in assay [2]; 0.132 in assay [3]; 0.513 in assay [4]; -0.556 in [5]; -0.93 in [6]. In addition, the z-score was -1.3 (inactive) in assay [7], -0.544 in assay [8], -0.426 in assay [9] and -0.691 (inactive) in [10].

Take `C=CCNC(=O)[C@H]1[C@@H]2C(=O)O[C@@H](c3ccccc3)[C@@H](c3ccccc3)N2[C@@H](c2ccc(OCCO)cc2)[C@]12C(=O)Nc1ccc(C#CC3(O)CCCCCC3)cc12`: the z-score is 1.17 in assay [1]; 1.36 in assay [2]; -0.0346 in assay [3]; -2.27 in assay [4]; -1.41 in assay [5]; -1.57 in assay [6]. Also, the z-score in assay [7] is 0.43 (inactive); in [8], -0.819; in [9], -0.535; in assay [10], 1.31 (inactive).

Take `O=C(NC1CC1)[C@@H]1c2ccccc2C(=O)N(Cc2ccc(OC(F)(F)F)cc2)[C@H]1c1ccc(CO)cc1`: the z-score in assay [1] is 1.1; in assay [2], 0.707; in [3], -0.591; in assay [4], 0.0839; in assay [5], -0.0348; in assay [6], 2.35. The z-score is 0.379 (inactive) in [7], -0.261 in assay [8], 0.825 in [9] and 1.03 (inactive) in assay [10].

In the case of `C[N+](C)(C)CCCCNC(=O)[C@H]1C[C@H]2C(=O)N[C@@H](Cc3ccccc3)C(=O)N2[C@H]1c1cccc(OCCO)c1`, the z-score in assay [1] was -0.52; in [2] it was -0.878; in [3], -0.097; in [4] it was 0.135; in assay [5], -0.748; in assay [6], -0.559. The z-score in assay [7] was -0.318 (inactive); in assay [8], 0.0888; in [9] it was -0.4; in [10], -0.967 (inactive).

As for `C=C(CCCC)/C(=C/C[C@H](OC(=O)c1ccncc1)c1ccc(OCCO)cc1)c1cnc2ccccc2c1`, the z-score was 1.09 in [1]; 0.464 in [2]; 0.014 in [3]; -2.55 in assay [4]; -0.499 in assay [5]; 1.98 in [6]. In addition, the z-score was -0.689 (inactive) in assay [7], -0.756 in [8], -0.262 in assay [9] and 1.2 (inactive) in assay [10].

Take `O=C1C=C(c2ccccc2)C(=O)C2=C1CC([C@H]1Oc3ccccc3S(=O)(=O)N3CCC[C@@H]13)=CC2`: the z-score in assay [1] is -0.653; in assay [2], -0.17; in assay [3], -1.05; in assay [4], -3.2; in assay [5], -3.99; in assay [6], -3.49. Also, the z-score in assay [7] was -2.49 (inactive); in assay [8] it was -1.16; in assay [9] it was -2.67; in [10] it was -0.0039 (inactive).

Regarding `NC(=O)N1C(=O)C2C(C1=O)C1C=C(CCCO)C2C(c2ccc(CN3CCCC3)cc2)N1Cc1sc2ccccc2c1Cl` (stereo not given), the z-score is -0.142 in assay [1]; -0.501 in assay [2]; -0.389 in assay [3]; -2.67 in assay [4]; 0.0222 in assay [5]; 0.916 in [6]. Further, the z-score is -0.753 (inactive) in assay [7], 0.0845 in assay [8], 0.423 in [9] and -0.301 (inactive) in assay [10].

Consider `COC(=O)c1cccc([C@H]2OC(=CC(=O)OC(C)C)C[C@@H](c3cccc(C(=O)OC)c3)O2)c1`, for which the z-score in assay [1] is -0.921; in assay [2] it was 0.229; in assay [3] it was -0.248; in assay [4], -3.15; in [5], -1.64; in assay [6], -0.571. Also, the z-score in assay [7] is -1.52 (inactive); in [8], -1.08; in [9], -2.76; in [10], -0.0417 (inactive).

In the case of `C=CCOC(=O)[C@@H]1[C@H]2C(=O)O[C@H](c3ccccc3)[C@H](c3ccccc3)N2[C@H](c2ccc(OCCOC(=O)[C@H]3C[C@H]4C(=O)N[C@@H](CCCCN(C)C)C(=O)N4[C@H]3c3ccc(O)cc3)cc2)[C@@]12C(=O)Nc1ccc(I)cc12`, the z-score in assay [1] was -0.191; in [2], -0.357; in assay [3] it was 0.278; in [4], -0.644; in assay [5] it was -1.11; in [6], 0.309. Also, the z-score in assay [7] was 1.33 (inactive); in assay [8] it was -0.35; in assay [9], -0.933; in assay [10], 0.923 (inactive).

Take `O=C1O[C@H](c2ccccc2)[C@H](c2ccccc2)N2[C@H]1[C@@H](C(=O)N1CCN(c3ncccn3)CC1)[C@]1(C(=O)Nc3ccc(C#CCCO)cc31)[C@H]2c1ccc(O)cc1`: the z-score in assay [1] was 0.356; in [2], 0.255; in assay [3] it was 0.775; in assay [4], -0.0982; in assay [5], -0.26; in assay [6], -0.19. The z-score is -0.501 (inactive) in [7], -0.443 in [8], -0.0233 in assay [9] and 1.59 (inactive) in assay [10].
